HT1080 IDH1KD tx: toxicity to HT-1080 IDH1 knockdown cells (counter line). HT-1080 IDH1 knockdown viability, ATP luminescence, 48 h. Potency, µM (titrated, usually from 46.1 µM), hits mostly cytotoxic. hit rate 2% among 360,000. AID 686971
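CellTiter-Glo luminescence after 48 h compound exposure at 37 degrees C of IDH1-knockdown HT-1080 cells in 5% FBS RPMI. %Activity scaled between DMSO wells and cell-free media wells, with curves fitted and assigned curve classes.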
ATXN2 expr inh: ATXN2 expression inhibition. AID 1745845. HEK-293 ATXN2-luciferase reporter, luminescence, 24 h. hit rate 0.72% among 360,000. Potency, µM (series often up to 57 µM), actives largely listed as inhibitors; further: nearly all actives have a fitted effect of over 55% in size
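qHTS (up to 57 uM final) was run with 24 h compound exposure of reporter cells at 37 °C. Each well was multiplexed: SteadyGlo luminescence measured ATXN2-luciferase expression after a fluorogenic Gly-Phe-AFC viability readout (25 uM final).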
KB-V1 cytotox: kills drug-selected multidrug resistant KB-V1 cells; KB-V1 MDR cells viability, CellTiter-Glo, 72 h; Potency, µM (highest dose often 46.1 µM), hits mostly cytotoxic; hit rate 3.4% among 400,000; AID 1347076; further: nearly all actives have a fitted effect of over 60% in size
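KB-V1 cells (P-gp-expressing MDR subline of KB-3-1) in phenol-red-free DMEM with 10% FBS were exposed to library compounds over a concentration series for 72 h at 37 degrees C. Viability read by CellTiter-Glo luminescence; concentration-effect curves fitted after normalization.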
ATXN viability: cell viability loss in ATXN counter-screen. S2 cells (HEK-293 line with an ATXN2-luciferase reporter) viability, CellTiter-Fluor protease fluorescence, 24 h. Potency, µM (highest dose often 56.7 µM), usual class: cytotoxic. hit rate 0.49% among 400,000. AID 651635; further: nearly all actives have a fitted effect of over 40% in size
HT1080-NT tox: kills 2HG-producing HT-1080-NT fibrosarcoma cells. HT-1080-NT fibrosarcoma viability, CellTiter-Glo ATP luminescence, 48 h. Potency, µM (titrated, usually from 46.1 µM), hits mostly cytotoxic. hit rate 1.6% among 360,000. AID 686970;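 further: NT is the 2HG producing partner of a matched IDH1 knockdown line; nearly all actives have a fitted effect of over 55% in size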
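Fibrosarcoma NT cells, 750 per well in 5% FBS RPMI, were exposed to compound for 48 hours. Viability: CellTiter-Glo luminescence.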
KB-3-1 tox: kills parental KB-3-1 adenocarcinoma cells. Potency, µM (doses to about 46.1 µM), most hits filed as cytotoxic. hit rate 1.4% among 400,000. KB-3-1 viability, CellTiter-Glo ATP luminescence, 72 h; further: nearly all actives have a fitted effect of over 60% in size
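Parental KB-3-1 viability, qHTS format: 72 h compound exposure, 37 °C; CellTiter-Glo; media-only wells and DMSO plates as controls; concentration-effect fits on corrected data.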
Hits are given with their value. Most compounds without a hit are left out; they make up all but 6.2% or so of the library. The call rests on the fitted dose curve; in most records, active means well fitted curve in the direction sought with a large enough effect; inconclusive means small, poorly fitted or top-dose-only effect, or another doubt; inactive means no such curve, though single readings can be large; an effect the other way counts as inactive or inconclusive.

Screening O=C(NCCc1ccc2c(c1)OCCO2)c1cccc(F)c1 returned HT1080 IDH1KD tx inactive, KB-V1 cytotox inactive, ATXN viability inactive, HT1080-NT tox inactive and KB-3-1 tox inconclusive.
Screening Cc1ccc(C2=NN(C(=O)c3ccccc3F)C(c3ccccc3F)C2)cc1 (centres undefined) returned HT1080 IDH1KD tx 13µM, ATXN2 expr inh inactive, KB-V1 cytotox inconclusive, ATXN viability inactive, HT1080-NT tox 13µM and KB-3-1 tox inconclusive.
Screening c1ccc(C(Nc2cccnc2)c2ccccc2)cc1 returned HT1080 IDH1KD tx inactive, ATXN2 expr inh inactive, KB-V1 cytotox 21µM, ATXN viability inactive, HT1080-NT tox inactive and KB-3-1 tox inactive.
Cc1cccc(NC(=O)CSc2nc(C3CC3)nc3ccccc23)c1 was read as HT1080 IDH1KD tx inactive, ATXN2 expr inh inactive, KB-V1 cytotox inactive, ATXN viability inactive, HT1080-NT tox inactive and KB-3-1 tox inactive.
Cc1cc(C)cc(S(=O)(=O)Nc2cccc(-c3ccc(N4CCOCC4)nn3)c2)c1 was read as ATXN2 expr inh inactive, KB-V1 cytotox inactive, ATXN viability inactive and KB-3-1 tox inactive.
`Cc1ccc(CN(Cc2cc3cc4c(cc3[nH]c2=O)OCCO4)Cc2nnnn2Cc2ccco2)cc1` gave HT1080 IDH1KD tx inconclusive, ATXN2 expr inh inconclusive, KB-V1 cytotox 14.6µM, ATXN viability inconclusive, HT1080-NT tox inactive and KB-3-1 tox inactive.
CCCCCCCCOC(=O)c1cc([N+](=O)[O-])c(Sc2ncnc3nc[nH]c23)c([N+](=O)[O-])c1 was read as HT1080 IDH1KD tx 13µM, ATXN2 expr inh inconclusive, KB-V1 cytotox inconclusive, HT1080-NT tox inconclusive and KB-3-1 tox inconclusive.
For Cc1cc([N+](=O)[O-])nn1CCCC(=O)Nc1cc(Oc2ccc(F)cc2)cc([N+](=O)[O-])c1 the results were HT1080 IDH1KD tx inactive, ATXN2 expr inh inactive, KB-V1 cytotox 5.8µM, ATXN viability inactive, HT1080-NT tox inactive and KB-3-1 tox inactive.
For O=C(N/N=C/c1ccc(O)c(O)c1)c1cccc(S(=O)(=O)N2CCCCC2)c1 the results were HT1080 IDH1KD tx inactive, ATXN2 expr inh inactive, KB-V1 cytotox inactive, ATXN viability inactive, HT1080-NT tox inactive and KB-3-1 tox inactive.
`OCCNCc1cc(Br)ccc1OCc1ccccc1` gave HT1080 IDH1KD tx inactive, ATXN2 expr inh inactive, KB-V1 cytotox 15µM, ATXN viability inactive, HT1080-NT tox inactive and KB-3-1 tox inactive.
CCN(CC)S(=O)(=O)c1ccc2oc(SCC(=O)Nc3cc(C)on3)nc2c1 was read as HT1080 IDH1KD tx inconclusive, ATXN2 expr inh inconclusive, KB-V1 cytotox 3.7µM, ATXN viability inactive, HT1080-NT tox inactive and KB-3-1 tox inconclusive.
For O=[N+]([O-])c1ccc(NN=Cc2cc(Br)ccc2O)nc1 the results were HT1080 IDH1KD tx 4.61µM, ATXN2 expr inh inconclusive, KB-V1 cytotox inconclusive, ATXN viability inconclusive, HT1080-NT tox 7.31µM and KB-3-1 tox inactive.
CCOC(=O)Nc1ccc2c(c1)N(C(=O)CCN(CC)CC)c1ccccc1CC2 was read as HT1080 IDH1KD tx inactive, KB-V1 cytotox inactive, ATXN viability inactive, HT1080-NT tox inconclusive and KB-3-1 tox inactive.
`COc1ccc(Cc2nn3c(-c4ccccc4OC)nnc3s2)cc1` gave HT1080 IDH1KD tx inactive, ATXN2 expr inh inactive, KB-V1 cytotox inconclusive, ATXN viability inactive, HT1080-NT tox inactive and KB-3-1 tox inactive.
Screening COc1ccc(C(=O)c2c(-c3ccc(OC)cc3)oc3ccccc23)cc1 returned HT1080 IDH1KD tx inactive, ATXN2 expr inh inactive, KB-V1 cytotox inactive, ATXN viability inactive, HT1080-NT tox inactive and KB-3-1 tox inactive.
Screening CCC12CN3CC(C)(CN(C1)C3c1c(C)[nH]c3ccccc13)C2=O (centres undefined) returned ATXN2 expr inh inactive, KB-V1 cytotox inactive, ATXN viability inactive and KB-3-1 tox inactive.
CCCN1CCN(c2ncnc3sc(C(=O)Nc4c(C)cc(C)cc4C)c(C)c23)CC1 was read as ATXN2 expr inh inactive, KB-V1 cytotox inconclusive, ATXN viability inactive and KB-3-1 tox 20.6µM.
For COc1cccc(-n2c(SCC(=O)NCCC3=CCCCC3)nc3n[nH]c(C)c3c2=N)c1 the results were HT1080 IDH1KD tx inactive, ATXN2 expr inh inactive, KB-V1 cytotox 13µM, ATXN viability inactive, HT1080-NT tox inactive and KB-3-1 tox inactive.
Screening CCn1c(C(=O)N2CCCC(C(=O)O)C2)cc2sccc21 (centres undefined) returned HT1080 IDH1KD tx inactive, ATXN2 expr inh inactive, KB-V1 cytotox inactive, ATXN viability inactive, HT1080-NT tox inactive and KB-3-1 tox inactive.
Screening COc1ccc(CNC(=O)c2ccc(NC(=O)N3CCSc4ccccc43)cc2)cc1 returned ATXN2 expr inh inactive, KB-V1 cytotox inactive, ATXN viability inactive and KB-3-1 tox inactive.
For COc1ccc(-c2nc3scc(CCNC(=O)c4cccc(Br)c4)n3n2)cc1 the results were ATXN2 expr inh inconclusive, KB-V1 cytotox inactive, ATXN viability 18µM and KB-3-1 tox inactive.
For OC(CCN1CCCCC1)(c1ccccc1)C1CC2C=CC1C2 (centres undefined) the results were ATXN2 expr inh inactive and ATXN viability inconclusive.
For COc1ccc(-c2csc(Cc3nnc(N4CCOCC4)n3-c3ccccc3)n2)cc1 the results were HT1080 IDH1KD tx inactive, ATXN2 expr inh inactive, KB-V1 cytotox 18.4µM, ATXN viability inactive, HT1080-NT tox inactive and KB-3-1 tox inactive.
For CCOc1cc(OCC)cc(C(=O)Nc2cccc(-c3nc4ccccc4[nH]3)c2)c1 the results were ATXN2 expr inh inactive, KB-V1 cytotox inconclusive, ATXN viability inconclusive and KB-3-1 tox inactive.
`Cc1ccnc2ccc3ccccc3c12` gave KB-V1 cytotox inactive and KB-3-1 tox 8.2µM.
For CCc1ccc(NS(=O)(=O)c2cc(-c3cnc(C4CC4)o3)ccc2C)cc1 the results were ATXN2 expr inh inconclusive, KB-V1 cytotox inconclusive, ATXN viability inconclusive and KB-3-1 tox inactive.
For COc1ccc(C2c3cc(OC)c(OC)cc3CC(=O)N2c2ccc(C)cc2)cc1 (centres undefined) the results were ATXN2 expr inh inactive, KB-V1 cytotox inactive, ATXN viability inconclusive and KB-3-1 tox inactive.
CCOc1ccccc1N1C(=O)c2ccccc2N/C1=C\N1CCN(C(=O)c2ccco2)CC1 was read as HT1080 IDH1KD tx inactive and HT1080-NT tox inconclusive.
